High-throughput results: PubChem BioAssay, National Center for Advancing Translational Sciences (NCATS)
DT40 TDP1 no CPT: qHTS for Inhibitors of human tyrosyl-DNA phosphodiesterase 1 (TDP1): qHTS in cells in absence of CPT. DT40 Tdp1-/- hTDP1 cells, no CPT, ATP luminescence, 48 h. Potency, µM (doses to about 46.2 µM), for the others: at the top dose activity change, negative = growth inhibition, hits mostly inhibitors. 420,000 tested, 15% active. AID 686978, 2013; note: nearly all actives have a fitted effect of over 55% in size
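DT40 Tdp1-/-;hTDP1 cells, no CPT (DMSO vehicle only), 400 cells/well; compounds pin-transferred; ≥48 hr, 37 °C; CellTiter-Glo 30 min RT dark, luminescence read.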
KB-3-1 tox: qHTS assay for MDR1-selective chemotherapeutics: Primary screen using the parental adenocarcinoma cell KB-3-1 | KB-3-1 viability, CellTiter-Glo ATP luminescence, 72 h | Potency, µM (highest dose often 46.1 µM), most hits filed as cytotoxic | 400,000 tested, 1.4% active | AID 1347075, 2019; note: nearly all actives have a fitted effect of over 60% in size
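Parental KB-3-1 adenocarcinoma cells in phenol-red-free DMEM with 10% FBS were pin-treated with compounds at several concentrations, incubated 72 h at 37 °C, and viability read by CellTiter-Glo luminescence; concentration-effect curves were fitted after normalization.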
HT1080 IDH1KD tx: qHTS for induction of synthetic lethality in tumor cells producing 2HG: qHTS for the HT-1080-IDH1KD cell line; HT-1080 IDH1 knockdown viability, ATP luminescence, 48 h; Potency, µM (top dose mostly 46.1 µM), for inactives: top-dose activity, negative = toxicity, usual class: cytotoxic; 360,000 tested, 2% active;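 note: 0% = DMSO wells and -100% = cell-free medium wells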
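% activity derives from luminescence (CellTiter-Glo), normalised to DMSO and no-cell wells. HT-1080-IDH1KD cells, 750/well, had 48 h compound exposure at 37 °C.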
KB-V1 MDR tox: qHTS assay for MDR1-selective chemotherapeutics: Primary screen using the drug-selected MDR subline cells KB-V1. Potency, µM (top dose mostly 46.1 µM), actives largely listed as cytotoxic. 400,000 tested, 3.4% active. AID 1347076, 2019. KB-V1 MDR cells viability, CellTiter-Glo, 72 h; note: nearly all actives have a fitted effect of over 60% in size
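Following 72 h at 37 degrees C with compound, KB-V1 cell viability was read by CellTiter-Glo luminescence, medium being phenol-red-free DMEM plus 10% FBS; concentration-response parameters came from normalized, curve-fitted qHTS data.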
DT40 TDP1 CPT: qHTS for Inhibitors of human tyrosyl-DNA phosphodiesterase 1 (TDP1): qHTS in cells in presence of CPT | AID 686979, 2013 | Potency, µM (doses to about 46.2 µM), for the others: at the top dose activity change, negative = growth inhibition, usual class: inhibitors | chicken DT40 Tdp1-/-;hTDP1 cells + 20 nM CPT, ATP luminescence, 48 h | 420,000 tested, 12% active; note: nearly all actives have a fitted effect of over 55% in size
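Cell growth measured by CellTiter-Glo luminescence after a minimum 48 h, 37 C compound exposure with 20 nM CPT in Tdp1-knockout DT40 cells stably expressing hTDP1, seeded 400/well; qHTS titration format.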
HT1080NT lethal: qHTS for induction of synthetic lethality in tumor cells producing 2HG: qHTS for the HT-1080-NT fibrosarcoma cell line | HT-1080-NT fibrosarcoma viability, CellTiter-Glo ATP luminescence, 48 h | AID 686970, 2013 | Potency, µM (highest dose often 46.1 µM), inactives show top-dose activity, negative = less viability, actives largely listed as cytotoxic | 360,000 tested, 1.6% active;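 note: NT is the 2HG producing partner of a matched IDH1 knockdown line; 0% = DMSO-treated cells and -100% = media-only wells without cells; nearly all actives have a fitted effect of over 55% in size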
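Viability by CellTiter-Glo luminescence after 48 h compound exposure at 37C of HT-1080-NT cells (750/well, RPMI, 5% FBS). % activity scaled between DMSO wells and medium-only wells, then curve-fitted and categorized by curve class.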
Numbers without * were called inactive; i = inactive; ? = inconclusive; . = no result given. Hits are enriched below; roughly 19% of the tested compounds scored in any of these assays. Calls come from the whole dose curve; as a rule, active = well fitted curve in the direction sought with a large enough effect; inconclusive = small, poorly fitted or top-dose-only effect, or another doubt; inactive = no such curve, though single readings can be large; an effect the other way counts as inactive or inconclusive. Unless noted, % is set by controls: 0 for no effect and ±100 for the full control effect; potency is the fitted concentration of half-maximal effect.

SMILES	DT40 TDP1 no CPT	KB-3-1 tox	HT1080 IDH1KD tx	KB-V1 MDR tox	DT40 TDP1 CPT	HT1080NT lethal
Nc1nc(N)c2cc(Sc3ccc(Cl)cc3)ccc2n1	1µM*	?	5.8µM*	?	3.7µM*	2.6µM*
CC(C)n1c(=O)c2ccccc2n1Cc1cn(C2CCCC2)nn1	-8%	i	1%	i	-5%	?
COc1ccc2cnn(-c3ccccc3)c(=O)c2c1OC	?	i	10%	i	?	16%
CN(C)CCNC(=O)c1cccc2nc3c(ccc4ccccc43)nc12	4.6µM*	7.3µM*	?	21µM*	5.8µM*	?
CSc1nc(NCCN(C)C)c2sc3nc(-c4ccco4)c4c(c3c2n1)CCC4	12µM*	i	-8%	i	6.5µM*	-23%
Cc1ccc(C(NC(=O)c2cccc(S(=O)(=O)N3CCN(C)CC3)c2)c2ccccc2)cc1 (centres undefined)	-9%	i	-6%	i	-14%	-12%
O=C(C1CC1)N1CCc2cc(S(=O)(=O)N3CCCc4ccccc43)ccc21	15µM*	i	-1%	?	?	0%
CCOC(=O)c1c(S(=O)(=O)Nc2ccccc2OCC)c(C)n(C)c1C	23%	i	4%	i	-1%	1%
O=C(NCc1ccco1)C1CCN(C(=O)c2cc3sccc3n2Cc2ccc(Cl)cc2)CC1	?	?	.	?	18µM*	.
CC(=O)C1(C)CCC2C3C=C(C)C4=CC(=O)CCC4(C)C3CCC21C (centres undefined)	23µM*	?	7%	4.6µM*	18µM*	0%
C/C(=N\Nc1cc(C)nc(-c2ccccc2O)n1)c1ccccc1O	13µM*	?	5%	?	-86%	0%
COC(=O)c1c(NC(=S)Nc2cc(OC)c(Cl)cc2OC)sc2c1CCCCC2	-2%	i	16%	21µM*	5%	-8%
Cc1cccc2cc(C(c3nnnn3C(C)(C)C)N(Cc3ccco3)CC3CCCO3)c(=O)[nH]c12 (centres undefined)	?	i	-5%	i	?	0%
CN1CC2=Cc3ccccc3OC23Oc2ccccc2C=C3C1	?	?	?	?	?	16µM*
NS(=O)(=O)c1ccc(NC(=O)CSc2nc(Nc3ccccc3)nc(N3CCOCC3)n2)cc1	16µM*	.	-27%	.	21µM*	-17%
COCCCCOc1cc2nc(N3CCCN(C)CC3)nc(NC3CCN(C)CC3)c2cc1OC	11µM*	.	8%	.	13µM*	-15%
Cc1ccc(-c2nc(NC(=O)CSc3nnnn3-c3ccccc3)ns2)cc1	-24%	i	3%	i	-13%	8%
CCOc1cc(C(=O)NC(C)CCc2ccccc2)cc(OCC)c1OCC (centres undefined)	13%	i	?	i	?	?
NC(=S)Nc1ccc(Cl)cc1Cl	?	i	1%	i	-27%	18%
O=C(c1ccc([N+](=O)[O-])s1)N1CCN(c2cccc(Cl)c2)CC1	21µM*	?	6%	16µM*	21µM*	4%
CCC(=O)c1ccccc1OCCSc1nc(C)cc(=O)[nH]1	1%	i	-4%	15µM*	0%	3%
COc1ccccc1/C=C/C(=O)c1ccc(NC(C)=O)cc1	15µM*	?	?	i	?	-20%
Cc1cccc(OCc2nnc(SCc3cc(=O)[nH]c4ccccc34)n2-c2ccccc2)c1	-16%	i	-15%	18µM*	?	2%
CCc1ccc(CN(Cc2cccnc2)C(=O)/C=C/c2ccc(OC)cc2)cc1	15µM*	i	?	?	-55%	?
Cc1cccc(NC(=O)CSc2nc(-c3cccc(C)c3)nc3c2Cc2c(CO)cnc(C)c2O3)c1	-29%	i	.	i	?	.
SMILES	DT40 TDP1 no CPT	KB-3-1 tox	HT1080 IDH1KD tx	KB-V1 MDR tox	DT40 TDP1 CPT	HT1080NT lethal
CC(=O)Nc1ccc(NC(=O)C(C)OC(=O)CCc2c[nH]c3ccccc23)cc1 (centres undefined)	-28%	i	11%	i	?	0%
COC(=O)C1(C(=O)OC)C/C=C\CCN(S(=O)(=O)c2ccccc2[N+](=O)[O-])CC1	?	i	1%	i	?	-7%
NC(Cc1ccc(O)c(O)c1)C(=O)O (centres undefined)	2.9µM*	.	.	.	3.7µM*	.
CCOc1cc(N2CCOCC2)c(OCC)cc1NC(=O)COc1cccc(CC)c1	8.2µM*	i	-2%	?	18µM*	-2%
Cc1ccc(C)c(NS(=O)(=O)c2ccc(-c3cnc(C4CC4)o3)cc2)c1	0.0052µM*	?	0.16µM*	0.33µM*	0.0058µM*	0.1µM*
Cc1ccc(NC(=O)Nc2ccccc2)nc1	-7%	i	3%	i	9%	25%
Cc1ccc(CNC(=O)c2ccc(-n3cccc3)cc2)cc1	-11%	i	5%	i	-13%	3%
O=C(N=Nc1c(O)[nH]c2ccc(Br)cc12)c1cc(-c2cccs2)nc2ccccc12	6.5µM*	?	13µM*	?	4.6µM*	?
